The source of these data is PubChem BioAssay AID602441 (National Center for Advancing Translational Sciences (NCATS), 2012).

Screen size: about 1,300 compounds; fewer than 10 were called active. Another 9% or so got no clear call; they are omitted. Calls follow the shape of the dose curve; as a rule, active = well fitted curve in the direction sought with a large enough effect; inconclusive = small, poorly fitted or top-dose-only effect, or another doubt; inactive = no such curve, though single readings can be large or run the other way. A selection follows. Where a call stands in place of a potency, no number is given.

This assay is described as follows: qHTS for antagonists of the Thyroid Stimulation Hormone Receptor: Hit Validation in Parental Cell Line. Particulars: parental HEK293 cells lacking TSHR, counter-screen; series mostly up to 56.9 µM. The source says:
The thyroid-stimulating hormone receptor (TSHR) is a member of the 7 trans-membrane-spanning receptor (7TMR) family of cell surface receptors. TSHR-mediated hyperthyroidism is important in thyroid pathology. The development of small molecule antagonists of TSHR may lead to therapeutic approaches for TSHR-mediated hyperthyroidism caused by constitutively activating mutations or stimulating auto-antibodies associated with Graves' disease. Graves' disease is the leading cause of hyperthyroidism and is caused by autoantibodies that stimulate TSHR (TsAbs) causing thyroid growth and unregulated overproduction of thyroid hormones and existing treatments have liabilities (agranulocytosis). In addition, TSHRs are known to be expressed in multiple extrathyroidal tissues including bone, brain, kidney, testis, fat and cells of the immune system but the role of the TSHR in these tissues is not clear. Therefore, TSHR antagonists/inverse agonists could be used as probes of extrathyroidal TSHR function. Finally, TSHR inverse agonists, which are a subclass of antagonists that inhibit agonist-independent (or basal or constitutive) TSHR signaling, could be used to inhibit TSH-independent signaling in patients with recurrent or metastatic thyroid cancer who are receiving thyroid hormone to suppress TSH.
In collaboration between scientist from the NCGC and the NIDDK, a miniaturized HTRF high-throughput screen was developed. It's a cell based assay, where an anti cAMP antibody contains a fluorescent cryptate tag (excitation 337 nm; emission 620 nm) and the acceptor is cAMP-d2 (excitation 620 nm; emission 665 nm). When antibody and cAMP-d2 interact and are excited by a 337 nm light, a FRET occurs resulting in emission at 665 nm. The assay is competition between cAMP-d2 and cAMP (from the cell lysate). The homogeneous protocol allows for one step dispense after stimulation that is automation friendly. This is a hit validation assay in a counterscreen using parental HEK 293 cells lines.
NIH Chemical Genomics Center [NCGC]
NIH Molecular Libraries Probe Centers Network [MLPCN]
Assay Provider: Marvin Gershengorn, NIDDK
An anti cAMP antibody contains a fluorescent cryptate tag (excitation 337 nm; emission 620 nm) and the acceptor is cAMP-d2 (excitation 620 nm; emission 665 nm). When antibody and cAMP-d2 interact and are excited by a 337 nm light, a FRET occurs resulting in emission at 665 nm. The assay is competition between cAMP-d2 and cAMP (from the cell lysate). The homogeneous protocol allows for one step dispense after stimulation that is automation friendly. This assay uses parental HEK-EM 293 cells
(In general: Quantitative high-throughput screening tests each substance at several concentrations.)
`O=c1c2ccccc2nnn1CSc1nnc(-c2cccs2)n1Cc1ccccc1`: the Potency entry was “inactive”.

For the compound `O=C(COC(=O)c1ccccc1SCC(=O)N1CCCC1)Nc1ccccc1`, the Potency result was “inactive”.

`O=C(Nc1nc(-c2ccc(S(=O)(=O)N3CCCCCC3)cc2)cs1)c1ccccc1`: the Potency result is “inactive”.

Regarding `Cc1ccc(-c2csc(N(CCO)CCCn3c(C(F)(F)F)nc4ccccc43)n2)cc1`, the Potency result is “inactive”.

For the compound `CCN(CC)S(=O)(=O)c1cccc(C(=O)/C=C2/N(C)c3ccccc3C2(C)C)c1`, the Potency result is “inactive”.

For `COc1ccc(-c2c(C(F)(F)F)[nH]n3c(=O)cc(-c4ccccc4)nc23)cc1`, the Potency result is “inactive”.

`COc1ccc(OC)c2c1C(=O)C(Cl)=C(Cl)C2=O`: the Potency entry is “inactive”.

For the compound `CC(Oc1ccc(Cl)cc1Cl)C(=O)Nc1cccnc1` (stereo unspecified), the Potency result was “inactive”.

For the compound `CCCCOc1ccc(/C=N/Nc2cc(N3CCOCC3)nc(C)n2)cc1`, the Potency entry was “inactive”.

In the case of `CC1CC(C)CN(C(=O)c2ccc3c(=O)n(Cc4ccc5c(c4)OCO5)c(=S)[nH]c3c2)C1` (stereo unspecified), the Potency result was “inactive”.

Consider `Cc1ccc(C)c(C(=O)OCC(=O)Nc2cccc(S(=O)(=O)N3CCCCC3)c2)c1`, for which the Potency entry is “inactive”.

Take `Fc1ccc(/C=C2\CCCC3=C2Nc2ncnn2C3c2ccc(F)cc2)cc1` (stereo unspecified): the Potency entry was “inactive”.

On to `Cc1cc2cc(CCNC(=O)c3ccc(S(=O)(=O)N4CCCC4)cc3)c(=O)[nH]c2cc1C`, for which the Potency entry was “inactive”.

For the compound `COc1ccc(Cn2nnnc2C(C(C)C)N2CCN(c3ccccc3OC)CC2)cc1` (stereo unspecified), the Potency result is “inactive”.

As for `O=C(/C=C/c1ccc(Cl)cc1Cl)NCCSCc1ccccc1`, the Potency result was “inactive”.

On to `CCSC1=NSC2=NC(=O)/C(=C\c3coc4ccccc4c3=O)C(=N)N12`, for which the Potency result was “inactive”.

For `O=C(c1cc(COc2cccc3cnccc23)on1)N1CCCC(CCCO)C1` (stereo unspecified), the Potency result is “inactive”.

Regarding `Cc1ccccc1CS(=O)(=O)c1ncc(Cl)c(C(=O)Nc2ccc(F)cc2)n1`, the Potency result was “inactive”.

As to `COc1ccc(S(=O)(=O)n2cnc3ccccc32)c(C)c1`, the Potency result is “inactive”.

`Cc1cc(Br)ccc1OCC(=O)NC1CCCC1`: the Potency result is “inactive”.

For `O=C(CSc1nc(-c2ccc(Cl)cc2)cs1)Nc1cccc([N+](=O)[O-])c1`, the Potency result is “inactive”.

For the compound `CCc1noc(C)c1C(=O)Oc1ccc(N(C)S(=O)(=O)c2ccc(C)cc2)cc1`, the Potency result is “inactive”.

Turning to `O=[N+]([O-])c1ccc(S(=O)(=O)c2ccccc2)nc1`, the Potency result was “inactive”.

Take `Cc1ccc(OCCSc2ncccn2)c(C)c1`: the Potency entry is “inactive”.

On to `COc1ccc(-c2sc3ccc(N4CCOCC4)cc3c2C#CCO)cc1`, for which the Potency entry is “inactive”.

For the compound `Cc1ccc(C)c(S(=O)(=O)N2CCN(C(=O)C3CCN(c4ncnc5sc(C)c(C)c45)CC3)CC2)c1`, the Potency result was “inactive”.

Turning to `COc1ccc(CCNc2ncnc3sc(C)cc23)cc1OC`, the Potency result is “inactive”.

Turning to `Cc1[nH]c2ccccc2c1/C=C/c1cc[n+](C)cc1`, the Potency result is “inactive”.

With `Cc1ccc(C(=O)Nc2nc(-c3ccc(F)cc3)cs2)o1`, the Potency result is “inactive”.

For the compound `Cc1ccc(S(=O)(=O)/N=C2/NC(=O)/C(=C\c3cc(Br)cc(Br)c3O)S2)cc1`, the Potency entry is “inactive”.

Take `O=C(Nc1ccc2oc(-c3ccccc3F)nc2c1)c1ccc2c(c1)OCCO2`: the Potency entry is “inactive”.

Regarding `O=C(COc1ccc(Cl)cc1Cl)Nc1ccc(C(=O)Nc2ccccc2C(=O)O)cc1`, the Potency entry was “inactive”.

For the compound `C=CCn1c(SCC(=O)c2cccs2)nc2sc(CC)cc2c1=O`, the Potency entry was “inactive”.

As to `C=CC[C@H](CC(=O)N(CCO)Cc1ccccc1)C(=O)N[C@H](COC(=O)[C@@H](CC=C)Cc1ccc(F)cc1)C(C)(C)C`, the Potency entry is “inactive”.

For the compound `COc1ccc(-c2csc(NC(=O)c3ccccc3NS(=O)(=O)c3ccc(C)cc3)n2)cc1`, the Potency entry was “inactive”.

Consider `O=C(O)c1nn(CC(=O)N2CCN(c3ncc(C(F)(F)F)cc3Cl)CC2)c(=O)c2ccccc12`, for which the Potency entry was “inactive”.

For the compound `O=C1NC(=S)N(C(=O)c2ccc(F)cc2)/C1=C/c1ccccc1`, the Potency entry is “inactive”.

For `O=C(NCc1ccc2c(c1)OCO2)C12CN(Cc3ccccc3)CC1C(c1cccc([N+](=O)[O-])c1)=NO2` (stereo unspecified), the Potency result was “inactive”.

`N#C/C(=C\c1ccc(Oc2ccc(C(F)(F)F)cc2[N+](=O)[O-])cc1)c1nc2ccccc2[nH]1`: the Potency result is “inactive”.

As to `Cc1nn(CCCC(=O)Nc2cc(Oc3ccccc3)cc([N+](=O)[O-])c2)c(C)c1[N+](=O)[O-]`, the Potency entry was “inactive”.

Regarding `O=c1cc(-c2ccccc2)nc2c(-c3ccccc3)c(C(F)(F)F)[nH]n12`, the Potency result was “inactive”.

Take `CCOc1ccc2nc(NC(=O)c3ccc(OCC4CCCO4)cc3)sc2c1` (stereo unspecified): the Potency entry is “inactive”.

For `CCOC(=O)c1c(NC(=O)/C=C/C(=O)O)sc(C)c1-c1ccc(F)cc1`, the Potency result was “inactive”.

As to `C=CC(C)(C)c1c2occc2c(O)c2ccc(=O)oc12`, the Potency result was “inactive”.

Consider `CCOC(=O)c1c(-c2ccccc2)csc1NC(=O)CSc1nnnn1C`, for which the Potency entry is “inactive”.

In the case of `Cc1ccc(C2(c3ccc(C)cc3)CC2C(=O)Nc2ccc([N+](=O)[O-])cc2O)cc1` (stereo unspecified), the Potency result is “inactive”.

For `COc1ccc(C2=NS(=O)(=O)N(C)C(C(=O)Nc3ccc4c(c3)OCO4)=C2)cc1OC`, the Potency entry was “inactive”.

For `O=C(Nc1nnc(S(=O)(=O)N2CCCCC2)s1)c1cccc(Br)c1`, the Potency entry was “inactive”.

As to `O=C1c2ccccc2C(=O)N1CCCCSc1nnnn1-c1ccccc1`, the Potency entry is “inactive”.

Consider `CCOc1ccc(NS(=O)(=O)c2cc(NC(=O)c3cccc(C)c3)ccc2Cl)cc1`, for which the Potency result is “inactive”.

Take `Cc1cc(NC(=O)CC(C)C)c(=O)n(Cc2cccc(F)c2)c1`: the Potency result was “inactive”.
